The record followed here is publication PMC7862700, “An all-to-all approach to the identification of sequence-specific readers for epigenetic DNA modifications on cytosine”.

Holding throughout (assay): DAPPL (digital affinity profiling via proximity ligation, sequencing); 10 mM Tris-HCl pH 7.5, 50 mM NaCl, 1 mM DTT, 4% glycerol, room temperature, 30 min; GST-TFs on glutathione beads, 16-mer random dsDNA library, 0.1% formaldehyde crosslink after washing; high values mean tight binding
Conditions in all cases: protein: recombinant; tags: N-terminal GST; dsDNA, one strand shown

Experiment [1] concerns the target T1, SPIC (Homo sapiens, UniProt Q8N5J4 1-248).
T1 sequence: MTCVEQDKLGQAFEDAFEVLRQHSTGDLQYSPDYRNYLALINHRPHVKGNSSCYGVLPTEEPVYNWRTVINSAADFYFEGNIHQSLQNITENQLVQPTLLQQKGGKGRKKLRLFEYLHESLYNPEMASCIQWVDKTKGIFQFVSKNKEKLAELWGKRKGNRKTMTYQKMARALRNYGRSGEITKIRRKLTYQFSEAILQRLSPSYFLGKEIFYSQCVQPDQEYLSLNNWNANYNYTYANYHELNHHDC
The gist of the method: (§1)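 Binding signal is given per hexamer as its read frequency for a factor divided by its frequency in the tag-only sample. GST-fused human transcription factors were expressed in yeast, captured on glutathione beads, barcoded with DNA and pooled with that sample, then incubated with 200 nmole of a 16-mer random double-stranded DNA library in Tris/NaCl/DTT/glycerol buffer for 30 min at room temperature. The pools were then washed, crosslinked, proximity-ligated, amplified by PCR and sequenced on an Illumina NextSeq500.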

Experiment [2] deals with T2, GABPA (Homo sapiens, UniProt Q06546 1-454).
T2 sequence: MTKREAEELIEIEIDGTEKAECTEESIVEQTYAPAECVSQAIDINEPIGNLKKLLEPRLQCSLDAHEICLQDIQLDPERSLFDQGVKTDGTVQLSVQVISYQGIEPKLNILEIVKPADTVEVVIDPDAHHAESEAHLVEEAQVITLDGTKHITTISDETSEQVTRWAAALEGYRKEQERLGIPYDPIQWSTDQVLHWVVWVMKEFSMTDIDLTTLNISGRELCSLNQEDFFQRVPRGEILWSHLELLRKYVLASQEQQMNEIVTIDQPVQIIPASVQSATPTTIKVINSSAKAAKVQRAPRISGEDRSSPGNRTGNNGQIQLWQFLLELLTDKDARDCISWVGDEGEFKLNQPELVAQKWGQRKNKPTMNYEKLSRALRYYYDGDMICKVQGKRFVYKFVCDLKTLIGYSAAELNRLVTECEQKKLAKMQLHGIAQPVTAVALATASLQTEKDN
The gist of the method:
as §1

For experiment [3], the target named is ELF1 (Homo sapiens, UniProt P32519 1-619). The gist of the method: as §1
Sequence of ELF1 (P32519 whole entry): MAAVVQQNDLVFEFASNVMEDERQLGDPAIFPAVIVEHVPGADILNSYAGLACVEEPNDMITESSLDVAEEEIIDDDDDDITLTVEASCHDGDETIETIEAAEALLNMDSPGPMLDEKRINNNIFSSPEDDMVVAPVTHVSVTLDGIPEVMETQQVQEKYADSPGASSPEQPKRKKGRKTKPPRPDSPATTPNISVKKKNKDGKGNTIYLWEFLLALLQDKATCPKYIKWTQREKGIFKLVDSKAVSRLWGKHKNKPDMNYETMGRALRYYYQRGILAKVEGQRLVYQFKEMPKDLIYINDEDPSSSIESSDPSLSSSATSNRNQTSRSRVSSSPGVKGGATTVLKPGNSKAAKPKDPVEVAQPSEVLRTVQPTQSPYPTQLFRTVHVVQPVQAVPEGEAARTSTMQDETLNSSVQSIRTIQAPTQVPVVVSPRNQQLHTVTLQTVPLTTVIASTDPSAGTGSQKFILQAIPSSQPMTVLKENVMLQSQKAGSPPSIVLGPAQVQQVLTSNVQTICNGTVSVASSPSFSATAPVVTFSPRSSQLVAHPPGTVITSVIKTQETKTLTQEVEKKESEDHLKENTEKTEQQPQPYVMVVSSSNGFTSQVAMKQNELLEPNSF
In experiment [4] the target is T3, ELK3 (Homo sapiens, UniProt P41970 1-407).
T3 sequence: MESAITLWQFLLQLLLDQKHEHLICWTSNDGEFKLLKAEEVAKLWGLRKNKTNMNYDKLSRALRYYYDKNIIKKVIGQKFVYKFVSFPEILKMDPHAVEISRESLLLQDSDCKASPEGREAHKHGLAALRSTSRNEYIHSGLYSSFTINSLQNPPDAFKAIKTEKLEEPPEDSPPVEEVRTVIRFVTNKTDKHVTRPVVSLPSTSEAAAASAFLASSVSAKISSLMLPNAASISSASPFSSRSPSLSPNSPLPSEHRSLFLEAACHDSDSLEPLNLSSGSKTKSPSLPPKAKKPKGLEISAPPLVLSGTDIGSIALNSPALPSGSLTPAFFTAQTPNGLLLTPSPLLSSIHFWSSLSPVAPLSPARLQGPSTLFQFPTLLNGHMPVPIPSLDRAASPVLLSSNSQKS
The gist of the method:
as §1

Experiment [5] has as its target T4, FEV (Homo sapiens, UniProt Q99581 1-238).
T4 sequence: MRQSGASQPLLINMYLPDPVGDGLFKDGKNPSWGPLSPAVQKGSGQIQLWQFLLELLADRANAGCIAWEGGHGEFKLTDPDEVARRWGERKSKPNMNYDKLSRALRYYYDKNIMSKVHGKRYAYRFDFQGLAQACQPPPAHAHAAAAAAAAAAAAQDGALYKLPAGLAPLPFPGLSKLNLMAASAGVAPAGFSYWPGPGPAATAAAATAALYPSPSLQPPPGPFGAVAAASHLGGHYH
The method in brief: as §1

For experiment [6], the target named is ELF4 (Homo sapiens, UniProt Q99607 1-663). The gist of the method: as §1
Sequence of ELF4 (Q99607 whole entry): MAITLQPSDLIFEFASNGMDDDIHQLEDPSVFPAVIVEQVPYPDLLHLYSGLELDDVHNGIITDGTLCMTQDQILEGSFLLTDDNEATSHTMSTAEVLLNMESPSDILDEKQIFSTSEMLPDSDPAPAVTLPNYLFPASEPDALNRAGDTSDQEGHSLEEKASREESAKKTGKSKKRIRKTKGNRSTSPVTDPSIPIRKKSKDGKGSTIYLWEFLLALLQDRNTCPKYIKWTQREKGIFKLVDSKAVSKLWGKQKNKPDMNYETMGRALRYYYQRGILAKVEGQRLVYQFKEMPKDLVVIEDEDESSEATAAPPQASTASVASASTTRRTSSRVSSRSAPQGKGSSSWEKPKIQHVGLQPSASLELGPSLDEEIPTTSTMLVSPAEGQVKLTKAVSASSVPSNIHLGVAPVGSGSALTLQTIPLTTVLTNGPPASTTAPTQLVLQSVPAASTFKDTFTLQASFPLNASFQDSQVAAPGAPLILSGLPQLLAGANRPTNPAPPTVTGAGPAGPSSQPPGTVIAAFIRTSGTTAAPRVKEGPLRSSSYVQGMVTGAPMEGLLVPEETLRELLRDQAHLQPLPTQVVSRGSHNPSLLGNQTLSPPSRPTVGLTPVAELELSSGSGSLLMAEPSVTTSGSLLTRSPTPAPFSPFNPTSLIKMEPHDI
In experiment [7] the target is T5, ELK4 (Homo sapiens, UniProt P28324-2 1-405).
T5 sequence: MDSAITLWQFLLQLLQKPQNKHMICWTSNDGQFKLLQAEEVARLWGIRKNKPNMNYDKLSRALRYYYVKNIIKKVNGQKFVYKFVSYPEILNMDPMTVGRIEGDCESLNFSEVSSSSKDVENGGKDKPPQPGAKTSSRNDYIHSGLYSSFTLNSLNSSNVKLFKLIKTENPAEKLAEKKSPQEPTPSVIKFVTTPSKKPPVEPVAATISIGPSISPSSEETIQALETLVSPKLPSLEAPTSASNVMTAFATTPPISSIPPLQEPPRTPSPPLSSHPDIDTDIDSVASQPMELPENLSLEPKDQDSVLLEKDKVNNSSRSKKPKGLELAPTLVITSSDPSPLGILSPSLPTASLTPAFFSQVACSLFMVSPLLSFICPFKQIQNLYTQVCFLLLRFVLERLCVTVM
The method in brief: as §1

In experiment [8] the target is ETV1 (Homo sapiens, UniProt P50549 1-477). The method in brief:
as §1

Experiment [9] addresses T6, ETV3L (Homo sapiens, UniProt Q6ZN32 1-361).
T6 sequence: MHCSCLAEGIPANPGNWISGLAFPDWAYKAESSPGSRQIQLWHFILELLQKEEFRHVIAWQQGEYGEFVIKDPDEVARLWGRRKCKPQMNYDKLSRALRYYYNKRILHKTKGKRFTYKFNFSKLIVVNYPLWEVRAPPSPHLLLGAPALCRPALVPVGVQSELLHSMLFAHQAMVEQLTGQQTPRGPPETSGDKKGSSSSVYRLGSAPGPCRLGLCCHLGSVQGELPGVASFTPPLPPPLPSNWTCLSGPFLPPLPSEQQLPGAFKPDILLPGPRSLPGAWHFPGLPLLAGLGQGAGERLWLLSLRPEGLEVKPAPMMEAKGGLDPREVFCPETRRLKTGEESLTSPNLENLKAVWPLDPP
The method in brief:
as §1

Experiment [10] deals with T7, SPDEF (Homo sapiens, UniProt O95238 1-335).
T7 sequence: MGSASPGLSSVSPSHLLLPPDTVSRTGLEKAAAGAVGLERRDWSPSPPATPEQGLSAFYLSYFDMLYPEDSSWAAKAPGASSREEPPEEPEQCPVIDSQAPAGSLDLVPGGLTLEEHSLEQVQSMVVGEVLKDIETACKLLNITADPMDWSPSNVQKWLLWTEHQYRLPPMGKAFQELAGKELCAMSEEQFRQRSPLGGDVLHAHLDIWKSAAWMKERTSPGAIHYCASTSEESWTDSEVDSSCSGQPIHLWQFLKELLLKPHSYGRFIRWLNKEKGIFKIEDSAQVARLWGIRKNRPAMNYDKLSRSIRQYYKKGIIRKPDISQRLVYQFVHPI
The gist of the method:
as §1

For experiment [11], the target named is T8, ELF5 (Homo sapiens, UniProt Q9UKW6-2 1-255).
T8 sequence: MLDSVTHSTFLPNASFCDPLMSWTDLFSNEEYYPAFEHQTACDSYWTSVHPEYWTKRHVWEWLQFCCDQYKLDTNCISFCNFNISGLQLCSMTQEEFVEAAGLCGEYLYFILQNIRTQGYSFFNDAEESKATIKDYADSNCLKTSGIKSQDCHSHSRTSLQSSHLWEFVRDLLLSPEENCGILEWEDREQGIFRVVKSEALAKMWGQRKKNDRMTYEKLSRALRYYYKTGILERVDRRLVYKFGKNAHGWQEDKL
The method in brief: as §1

The target in experiment [12] is T9, ETV3 (Homo sapiens, UniProt P41162-2 1-143).
T9 sequence: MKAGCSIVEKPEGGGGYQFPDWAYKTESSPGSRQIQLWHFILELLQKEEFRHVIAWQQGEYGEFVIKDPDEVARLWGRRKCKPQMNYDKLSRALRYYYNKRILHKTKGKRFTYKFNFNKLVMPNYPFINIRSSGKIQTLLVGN
The method in brief:
as §1

Sequence of ETV1 (P50549 whole entry): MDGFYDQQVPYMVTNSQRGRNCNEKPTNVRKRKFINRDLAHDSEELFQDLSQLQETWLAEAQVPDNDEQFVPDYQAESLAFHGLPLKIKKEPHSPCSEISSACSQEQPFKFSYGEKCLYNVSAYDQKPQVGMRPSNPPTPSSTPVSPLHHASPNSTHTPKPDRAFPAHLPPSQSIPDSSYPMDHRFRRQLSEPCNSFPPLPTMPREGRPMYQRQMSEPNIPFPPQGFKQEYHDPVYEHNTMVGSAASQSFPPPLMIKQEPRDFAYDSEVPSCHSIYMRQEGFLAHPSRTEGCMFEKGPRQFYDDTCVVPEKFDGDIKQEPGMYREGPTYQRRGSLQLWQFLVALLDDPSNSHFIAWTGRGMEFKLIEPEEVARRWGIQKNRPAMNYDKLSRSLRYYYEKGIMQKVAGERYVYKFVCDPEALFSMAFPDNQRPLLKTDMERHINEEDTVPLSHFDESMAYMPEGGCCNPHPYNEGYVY

Consider ATGGGA, for which the binding signal in experiment [1] is 1.05 fold enrichment (6-mer frequency, TF over GST control).
As to CGCCAC, the binding signal in [2] was 1.04 fold enrichment (6-mer frequency, TF over GST control); in experiment [3], 1.08 fold enrichment (6-mer frequency, TF over GST control); in experiment [4], 1.04 fold enrichment (6-mer frequency, TF over GST control); in [5], 1.11 fold enrichment (6-mer frequency, TF over GST control); in experiment [1], 1.02 fold enrichment (6-mer frequency, TF over GST control); in [6] it was 1.03 fold enrichment (6-mer frequency, TF over GST control). Besides, the binding signal is 1.07 fold enrichment (6-mer frequency, TF over GST control) in experiment [7]; 1.06 fold enrichment (6-mer frequency, TF over GST control) in experiment [8]; 1.03 fold enrichment (6-mer frequency, TF over GST control) in [9]; 1.05 fold enrichment (6-mer frequency, TF over GST control) in experiment [10]; 1.05 fold enrichment (6-mer frequency, TF over GST control) in experiment [11]; 1.02 fold enrichment (6-mer frequency, TF over GST control) in [12].
Turning to GTTGGC, the binding signal in experiment [1] was 1.09 fold enrichment (6-mer frequency, TF over GST control).
